The list is not random: actives were taken first. Their share in the collection is about 3.7%.
Tau fluor counter: Counterscreen qHTS for Inhibitors of Tau Fibril Formation, Fluorescence Polarization | tau K18 P301L Alexa594 fluorescence, heparin fibrillization | Potency, µM (titrated, usually from 57.7 µM), for inactives: at the top dose activity change, negative = decrease | 0.93% of 280,000 active | AID 1463, 2008; also: % is scaled to controls: 0 for no effect and ±100 for the full control effect; nearly all actives have a fitted effect of over 55% in size
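Human tau K18 P301L (15 uM unlabeled, 0.24 uM Alexa 594-labeled) in 100 mM sodium acetate pH 7 with 20 uM heparin, 6 hr at 37 C. ThT 30 uM added, 1 hr ambient; Alexa 594 FP and total fluorescence read at 555/632 nm.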
Tau ThT inhib: qHTS for Inhibitors of Tau Fibril Formation, Thioflavin T Binding. Potency, µM (doses to about 57.4 µM), for inactives: at the top dose activity, negative = inhibition, most hits filed as inhibitors. Microtubule-associated protein tau (Homo sapiens), P10636. 2.1% of 270,000 active. recombinant tau K18 P301L, heparin-induced fibrillization, ThT fluorescence; also: % is scaled to controls: 0 for no effect and ±100 for the full control effect; nearly all actives have a fitted effect of over 55% in size
Target sequence (P10636 561-689 P618L limits assumed): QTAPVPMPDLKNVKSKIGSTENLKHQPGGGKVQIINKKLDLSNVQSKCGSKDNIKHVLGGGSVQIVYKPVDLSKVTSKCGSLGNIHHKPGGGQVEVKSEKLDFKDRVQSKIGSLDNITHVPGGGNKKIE
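Fibril formation assay: tau K18 P301L at 15 uM with trace Alexa 594 label, heparin inducer 20 uM, pH 7 sodium acetate buffer, 37 C for 6 hr; endpoint ThT signal.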
HttQ103 aggreg: qHTS Multiplex Assay to Identify Dual Action Probes in a Cell Model of Huntington: Aggregate Formation (GFP) | PC12 HttQ103-GFP aggregates, Acumen cytometry, 40 h | Potency, µM (doses to about 46.1 µM), for inactives: top-dose activity change, negative = inhibition, hits mostly inhibitors | 1.1% of 220,000 active | AID 1688, 2009; also: % is scaled to controls: 0 for no effect and ±100 for the full control effect; nearly all actives have a fitted effect of over 60% in size
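Read-out: GFP aggregate count by laser scanning cytometer (488 nm excitation, 500-530 nm emission, 1–25 µm objects >6 SD above background). Cells: PC12, inducible HTTex1-Q103-GFP, 100 nM tebufenozide; compounds titrated.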
Tau fibril FP: qHTS for Inhibitors of Tau Fibril Formation, Fluorescence Polarization; 0.39% of 280,000 active; K18 P301L tau heparin fibrillization, Alexa594 FP, 6 h; Potency, µM (highest dose often 57.7 µM), for inactives: top-dose activity, negative = inhibition, most hits filed as inhibitors; AID 1468, 2008; also: % is scaled to controls: 0 for no effect and ±100 for the full control effect; nearly all actives have a fitted effect of over 55% in size
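Steps: dispense K18 P301L tau (15 uM plus 0.24 uM Alexa 594 tracer, final) in pH 7 sodium acetate; add compound; add heparin (20 uM final); incubate 6 hr, 37 C; add ThT (30 uM final); after 1 hr ambient, read FP.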
HTT ATP protect: qHTS Multiplex Assay to Identify Dual Action Probes in a Cell Model of Huntington: Cytoprotection (ATP); PC12 HTT-Q103 induced, cytoprotection, ATP luminescence, 40 h; Potency, µM (doses to about 56.4 µM), for inactives: cytoprotection (ATP increase), most hits filed as activators; 0.14% of 230,000 active; also: % of control where 0% means no effect; nearly all actives have a fitted effect of over 45% in size
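Stable PC12 Q103-GFP cells in serum-supplemented, phenol red-free DMEM; induction by tebufenozide at 100 nM final; compound dose series; cell viability quantified luminescently from ATP.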
The depositor's hits bear a star; u = inconclusive; x = no result given; [ ] = another dose, or the depositor's remark. Calls follow the shape of the dose curve; as a rule, active = well fitted curve in the direction sought with a large enough effect; inconclusive = small, poorly fitted or top-dose-only effect, or another doubt; inactive = no such curve, though single readings can be large; an effect the other way counts as inactive or inconclusive. Potency is read from the fitted curve at half-maximal effect.

SMILES	Tau fluor counter	Tau ThT inhib	HttQ103 aggreg	Tau fibril FP	HTT ATP protect
O=C(Cn1ccc2cc(S(=O)(=O)N3CCCCC3)ccc21)NCCc1ccccc1Cl	-26%	-3%	x	-9%	x
O=C(Nc1ccc(O)cc1)C1CC=CCC1 (stereo unspecified)	28µM*[quencher]	25µM*	u	u	-32%
CCC(=O)N1CCN(c2ccc(NC(=S)NC(=O)c3ccc(OC)c([N+](=O)[O-])c3)cc2)CC1	u	2.5µM*	20%[9.22 µM]	u	2%[10 µM]
O=C(NCc1ccco1)c1ccccc1NS(=O)(=O)c1ccc(Br)s1	-12%	-10%	18µM*	11%	-53%
CSCC[C@H](NC(=O)[C@H](Cc1ccccc1)NC[C@@H](NC[C@@H](N)CS)C(C)C)C(=O)O	-15%	25µM*	x	u	7%
O=C(NN1C(=O)c2ccccc2NC1c1ccc([N+](=O)[O-])o1)c1ccccc1 (stereo unspecified)	-21%	u	u	u	9%
COc1cc2c(cc1OC)C1N(CC2)C(=O)CCC12C(=O)CCCC2=O (stereo unspecified)	-5%	-7%	x	-3%	-2%
O=C(O)CC12CSc3[nH]c(=O)sc3C1c1ccccc1OC2=O (stereo unspecified)	-19%	25µM*	x	u	-1%
CCCCC[n+]1ccn(C2=C([O-])c3ccccc3C(=O)/C2=N\S(=O)(=O)c2ccc(Br)cc2)c1	u	11µM*	2%[9.22 µM]	u	-9%[10 µM]
CCN(CC)c1ccc(/C=N/Nc2nc3ccccc3[nH]2)cc1	7.9µM*[quencher]	3.2µM*	u	u	-4%[10 µM]
CCN=c1scc(C)n1/N=C/c1cc(Br)c(O)c(Br)c1	u	u	-26%	15%	13%[10 µM]
C=C/C1=C/Cc2ccccc2C(C[N+](=O)[O-])C(C(=O)OC)(C(=O)OC)C1 (stereo unspecified)	-9%[11.6 µM]	-12%[11.5 µM]	x	0%[11.6 µM]	-41%[10 µM]
C/C(=N\NC(=O)c1ccccc1)c1nc2ccccc2n1C	-6%	-10%	11µM*	3%	x
COc1ccc(NC(=O)Nc2nc(C)cc(C)n2)c(OC)c1	-1%	-3%	28µM*	u	x
C=CCOc1cccc(/C=C2\C(=O)N(Cc3ccc(C)cc3)C(C)=C2C(=O)OC)c1	-17%	u	u	-13%	43%[10 µM]
CSc1nn(Cc2ccc(F)cc2)c(N)c1S(=O)(=O)c1ccc(Cl)cc1	u	0%	x	u	x
COc1ccc(C(=O)N/N=C/c2c(CO)cnc(C)c2O)cc1	-5%	-15%	32µM*	-10%	-77%
O=C(/C(=N\Nc1ccc(Br)cc1)Sc1nnnn1-c1ccccc1)c1ccccc1	u	-19%	-10%	2%	3%[10 µM]
O=C(CN1C(=O)C2(SCC(=O)N2c2cccc(Cl)c2)c2ccccc21)NCCc1ccccc1 (stereo unspecified)	-23%	1%	x	-8%	x
COc1cc(-c2nc3ccc(C)cn3c2Nc2ccc3c(c2)OCCO3)ccc1O	16µM*[quencher]	u	u	10%	x
COc1cc([C@@H]2Oc3cc([C@H]4Oc5cc(O)cc(O)c5C(=O)[C@H]4O)ccc3O[C@H]2CO)ccc1O	u	u	x	-1%	19%[1.9 µM]
CC(C)(C)COS(=O)OCC(C)(C)C	x	x	x	x	9%[10 µM]
CN(C)c1ccc(CNc2nc(-c3ccco3)nn2C(=O)c2cccc([N+](=O)[O-])c2)cc1	13µM*[quencher]	u	x	9%	x
NC(=O)CC(NC(=O)c1ccccc1)c1ccc(NCc2ccc(F)cc2)c([N+](=O)[O-])c1 (stereo unspecified)	-20%	25µM*	24%[9.22 µM]	2%	14%[10 µM]
O=C(Cc1cccs1)N=Nc1c(O)[nH]c2ccc(Br)cc12	-30%	u	-3%[9.22 µM]	-5%	29%[10 µM]
SMILES	Tau fluor counter	Tau ThT inhib	HttQ103 aggreg	Tau fibril FP	HTT ATP protect
CC(/C=C1\SC(=S)N(NC(=O)c2ccc(C)cc2)C1=O)=C\c1ccccc1	-28%	u	14%	3%	27%
Cc1ccc(NC(=O)CSc2nccn2C2CCCC2)cc1	-1%	1%	x	-1%	x
O=S(=O)(NCc1ccccc1)c1ccc2[nH]c3c(c2c1)CCCCC3	u	11%	x	-11%	x
COc1cccc(/C=N/Nc2ncnc(Cl)c2N)c1O	-18%	u	u	16%	-86%[10 µM]
O=C(O)c1cc(-c2ccc(/C=C3/SC(=S)N(Cc4ccccc4)C3=O)o2)ccc1Cl	2%	10µM*	-2%	-6%	24%
O=C(N/N=C/c1c[nH]c2ccccc12)c1ccn(Cc2ccc(Cl)cc2Cl)n1	13µM*[quencher]	u	-25%	17%	-29%
CN1CCN(c2nc3ccccc3nc2C(C#N)C(=O)OC2CCCCC2)CC1 (stereo unspecified)	-4%	u	13µM*	3%	-101%
CCOc1cc(C(=O)N2CC(=O)Nc3ccc(C)cc3C2c2ccccc2)cc(OCC)c1OCC (stereo unspecified)	-8%	-12%	x	4%	x
N#Cc1nc(-c2ccc(OCc3ccc(Cl)cc3)cc2)oc1NCc1cccnc1	-10%	-3%	-4%	4%	-40%
c1cc2c3c(cccc3c1)NC1(CCC3(CC1)Nc1cccc4cccc(c14)N3)N2	13µM*[quencher]	16µM*	8%[9.22 µM]	-11%	-3%[10 µM]
O=C(CSc1nc(-c2ccco2)cc(C(F)(F)F)n1)Nc1ccccc1C(F)(F)F	-9%	0%	u	-8%	3.2µM*
CCOC(=O)c1c(S(=O)(=O)NCC(=O)N(C)Cc2ccccc2)c(C)n(C)c1C	0%	4%	x	0%	x
COc1ccc(CCn2c(C)cc(C(=O)CSc3nc(N)cc(=O)[nH]3)c2C)cc1	-8%	u	7.1µM*	-6%	-59%
CC(=O)Nc1ccc(-c2csc(N/N=C(/C)c3ccccc3)n2)cc1	11µM*[quencher]	x	8%[9.22 µM]	u	0%[10 µM]
CC[C@H]1CN(C)[C@H]2Cc3c([nH]c4ccccc34)C(=O)C[C@H]1[C@H]2C(=O)OC	x	x	x	x	-9%[10 µM]
O=C(CSc1nc(-c2ccccc2)[nH]c1-c1ccc(F)cc1)NC1CCCC1	28µM*[quencher]	-14%	x	11%	x
CC1=CC(=C2C(=O)c3ccccc3C2=O)C=C(C)N1Cc1ccco1	-11%	18µM*	-4%	7%	-35%
CCN1CCN(c2cc(C)c3cc(NC(=O)Cc4ccc(OC)c(OC)c4)ccc3n2)CC1	-15%	u	10%	0%	9%[10 µM]
CN1/C(=C\C=N\NC(=O)c2cccnc2)C(C)(C)c2ccccc21	9%	u	6.3µM*	11%	-31%

From PubChem
